In PubChem BioAssay (NCI):
The panel holds about 83,000 compounds, 20% with a hit somewhere; the sample as a whole holds those more often.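 A percent growth of 40 corresponds to 60% growth inhibition; 0 means no net growth; -100 means all cells died. Active threshold: below 10.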 Activity calls are given as the source filed them.

Assays:
Assay in all cases: NCI-60 one-dose screen, 48 h (100 = growth as untreated, 0 = no growth, -100 = all killed)
Details in all cases: 10 µM unless noted
HCT-15 colon = test system: HCT-15 colon
HT29 colon = test system: HT29 colon
SNB-75 CNS = test system: SNB-75 CNS
SNB-19 CNS = test system: SNB-19 CNS
U251 CNS = test system: U251 CNS
PC-3 prostate = test system: PC-3 prostate
SK-MEL-5 melanoma = test system: SK-MEL-5 melanoma
UACC-62 melanoma = test system: UACC-62 melanoma
SK-MEL-28 melanoma = test system: SK-MEL-28 melanoma
SK-MEL-2 melanoma = test system: SK-MEL-2 melanoma
EKVX NSCLC = test system: EKVX NSCLC
SN12C renal = test system: SN12C renal
UO-31 renal = test system: UO-31 renal
TK-10 renal = test system: TK-10 renal
ACHN renal = test system: ACHN renal
CAKI-1 renal = test system: CAKI-1 renal
A498 renal = test system: A498 renal
CCRF-CEM leukemia = test system: CCRF-CEM leukemia
MOLT-4 leukemia = test system: MOLT-4 leukemia

Measured: growth

COc1cc2c(c(OC)c1OC)C(=O)CC(c1cccc(NC(=O)c3cccc(NC(=O)[C@H](C)NC(=O)OC(C)(C)C)c3)c1)O2 (some centres not stated)
inactive: HCT-15 colon 44.2% | HT29 colon 62.2% | SNB-75 CNS 64.6% | SNB-19 CNS 78.8% | U251 CNS 78.1% | PC-3 prostate 45.6% | SK-MEL-5 melanoma 25.9% | UACC-62 melanoma 39.7% | SK-MEL-28 melanoma 85.6% | SK-MEL-2 melanoma 50.9% | EKVX NSCLC 93.3% | SN12C renal 59.9% | UO-31 renal 44.1% | TK-10 renal 101% | ACHN renal 41.5% | CAKI-1 renal 42.2% | A498 renal 104% | CCRF-CEM leukemia 31.2% | MOLT-4 leukemia 36.5%

Cc1ccc(-c2nc(Nc3ccccc3S(N)(=O)=O)c3ccccc3n2)cc1
inactive: HCT-15 colon 40.1% | HT29 colon 95% | SNB-75 CNS 91% | SNB-19 CNS 89% | U251 CNS 57.5% | PC-3 prostate 64.4% | SK-MEL-5 melanoma 87% | UACC-62 melanoma 70.7% | SK-MEL-28 melanoma 107% | SK-MEL-2 melanoma 102% | EKVX NSCLC 74.1% | SN12C renal 51.8% | UO-31 renal 50.4% | TK-10 renal 151% | ACHN renal 74% | CAKI-1 renal 78% | A498 renal 118% | CCRF-CEM leukemia 76.1% | MOLT-4 leukemia 78.5%

COc1ccc(/C=C2\C(=O)Nc3ccc(Cl)cc32)cc1OCc1ccccn1
inactive: HCT-15 colon 59.9% | HT29 colon 76.5% | SNB-75 CNS 38.1% | SNB-19 CNS 42.4% | PC-3 prostate 38.3% | SK-MEL-5 melanoma 52.4% | UACC-62 melanoma 20.7% | SK-MEL-28 melanoma 68% | SK-MEL-2 melanoma 96.2% | EKVX NSCLC 23.8% | SN12C renal 44.3% | TK-10 renal 63.6% | ACHN renal 12.2% | CAKI-1 renal 24.3% | A498 renal 120% | CCRF-CEM leukemia 50.8% | MOLT-4 leukemia 45.7%
active: U251 CNS -5.73% | UO-31 renal 5.88%

COc1ccc(C(=O)/C=C/c2ccc(OCc3ccc(F)cc3)c(OC)c2)cc1OC
active: SNB-75 CNS -15% | SN12C renal -1.58% | CCRF-CEM leukemia 7.26% | MOLT-4 leukemia 9.77%
inactive: HCT-15 colon 10.2% | HT29 colon 10.7% | SNB-19 CNS 15.4% | U251 CNS 10.1% | PC-3 prostate 24% | SK-MEL-5 melanoma 17.8% | UACC-62 melanoma 18.8% | SK-MEL-28 melanoma 46.8% | SK-MEL-2 melanoma 52.9% | EKVX NSCLC 59.9% | UO-31 renal 21.5% | TK-10 renal 39.6% | ACHN renal 28.5% | CAKI-1 renal 32.6% | A498 renal 94.7%

O=[N+]([O-])c1ccc(/C=C/c2nc3ccccc3n3c(=S)[nH]nc23)cc1
inactive: HCT-15 colon 82.1% | HT29 colon 93.4% | SNB-75 CNS 102% | SNB-19 CNS 78.4% | U251 CNS 76.2% | PC-3 prostate 65.8% | SK-MEL-5 melanoma 61.8% | UACC-62 melanoma 63.3% | SK-MEL-28 melanoma 82.7% | SK-MEL-2 melanoma 86.3% | EKVX NSCLC 70.7% | SN12C renal 71.1% | UO-31 renal 47.7% | TK-10 renal 127% | ACHN renal 72.7% | CAKI-1 renal 75.2% | A498 renal 91.9% | CCRF-CEM leukemia 69.8% | MOLT-4 leukemia 75.5%

CC(C)c1ccc2c(N)c(C(=O)Nc3cccc(C(F)(F)F)c3)sc2n1
inactive: HT29 colon 29.2% | SNB-75 CNS 129% | SNB-19 CNS 87.3% | U251 CNS 71.1% | PC-3 prostate 73.7% | SK-MEL-5 melanoma 72.3% | UACC-62 melanoma 92.5% | SK-MEL-28 melanoma 80.2% | SK-MEL-2 melanoma 89.5% | EKVX NSCLC 47.4% | SN12C renal 76.2% | UO-31 renal 77.9% | TK-10 renal 97.3% | ACHN renal 76% | CAKI-1 renal 74% | A498 renal 143% | CCRF-CEM leukemia 38.9% | MOLT-4 leukemia 56.4%
active: HCT-15 colon -0.908%

COc1cccc(-c2nc(Nc3ccc(S(N)(=O)=O)cc3)c3ccccc3n2)c1
active: HCT-15 colon 5.48%
inactive: HT29 colon 13.8% | SNB-75 CNS 61.1% | SNB-19 CNS 50.4% | U251 CNS 40.3% | PC-3 prostate 29.3% | SK-MEL-5 melanoma 25.6% | UACC-62 melanoma 37.5% | SK-MEL-28 melanoma 47.3% | SK-MEL-2 melanoma 46.6% | EKVX NSCLC 45.5% | SN12C renal 44.6% | UO-31 renal 17.4% | TK-10 renal 47.3% | ACHN renal 17.7% | CAKI-1 renal 25.2% | A498 renal 23.9% | CCRF-CEM leukemia 18.7% | MOLT-4 leukemia 16.8%

CCN1C(=O)N(CC)C2NNC(Sc3c(C(=O)O)c4ccccc4n(C4CCCC4)c3=O)=NC21 (configuration not stated)
inactive: HCT-15 colon 14.7% | SNB-75 CNS 20.9% | SNB-19 CNS 38.8% | PC-3 prostate 36.3% | SK-MEL-5 melanoma 13.8% | UACC-62 melanoma 47.4% | SK-MEL-28 melanoma 54.8% | SK-MEL-2 melanoma 27% | EKVX NSCLC 45.7% | SN12C renal 34.3% | UO-31 renal 46.8% | TK-10 renal 80.1% | ACHN renal 25.7% | CAKI-1 renal 27.5% | A498 renal 102% | CCRF-CEM leukemia 24.8% | MOLT-4 leukemia 24.1%
active: HT29 colon 0.444% | U251 CNS 8.79%
